# An excerpt weighted towards active compounds, which were near 0.27% of everything screened.
# Tb PFK inh = blocks T. brucei phosphofructokinase; O15648; AID 485367; actives 0.17% (n = 330,000); T. brucei PFK, ADP-Glo luminescence; Potency, µM (titrated, usually from 57.5 µM), for the others: at the highest dose activity, negative = inhibition, most hits filed as inhibitors;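 also: 0% = uninhibited 1x PFK enzyme wells and -100% = no-enzyme wells; nearly all actives have a fitted effect of over 60% in size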
# Target sequence (O15648 whole entry, looked up): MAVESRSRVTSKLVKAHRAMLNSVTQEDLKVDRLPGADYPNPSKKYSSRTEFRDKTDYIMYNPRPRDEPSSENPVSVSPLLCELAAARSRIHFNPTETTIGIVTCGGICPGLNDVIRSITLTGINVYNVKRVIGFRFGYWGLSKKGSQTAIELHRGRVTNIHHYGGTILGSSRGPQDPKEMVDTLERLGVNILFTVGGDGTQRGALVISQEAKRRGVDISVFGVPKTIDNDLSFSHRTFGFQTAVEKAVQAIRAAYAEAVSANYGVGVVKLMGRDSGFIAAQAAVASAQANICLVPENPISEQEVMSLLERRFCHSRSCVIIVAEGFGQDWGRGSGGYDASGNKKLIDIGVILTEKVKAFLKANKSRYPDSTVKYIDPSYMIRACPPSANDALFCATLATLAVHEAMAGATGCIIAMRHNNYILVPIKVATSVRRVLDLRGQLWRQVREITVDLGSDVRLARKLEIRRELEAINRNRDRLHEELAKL
#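 ADP-Glo luminescence quantified ADP after 45 min at room temperature, with 1.25 nM T. brucei PFK, 0.1 mM ATP and 0.5 mM fructose-6-phosphate in pH 8.0 TEA buffer. qHTS titrations up to 57 µM; curves classified by quality.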
# BCR signal inh = blocks chronic active B-cell receptor signaling. ABC-DLBCL IkBa-CBG/CBR reporter, luminescence ratio, 4 h. Potency, µM (top dose mostly 46.1 µM), without a hit: top-dose activity change, negative = inhibition, usual class: inhibitors. actives 0.05% (n = 340,000). AID 493014; active = well fitted inhibition curve with a large enough effect in the signal ratio, with a control signal flat, not every such curve was filed as active; inconclusive = small, poorly fitted or top-dose-only effect, or effect the other way, or a change in a side signal; the % refers to the signal ratio;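 also: plate controls were basal doxycycline-induced cells for no effect and cells given 10 µM MG132 for full effect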
#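 TMD8 ABC-DLBCL cells carrying doxycycline-inducible green luciferase fused to IkappaBalpha plus unfused red luciferase were exposed to compounds (up to 46 uM) for 4 hrs at 37C. Activity came from the overlap-corrected green/red luminescence ratio.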
# B2AR arrestin = agonists driving beta-arrestin recruitment to human beta2-adrenergic receptor | AID 492947 | Potency, µM (doses to about 46.1 µM), without a hit: at the highest dose activation, actives largely listed as activators | beta-arrestin recruitment to beta2AR, cell-based reporter | actives 0.02% (n = 330,000);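 also: 0% = DMSO controls and full agonism = EC100 isoproterenol or metaproterenol; nearly all actives have a fitted effect of over 65% in size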
# MBNL1 CUG block = MBNL1-poly(CUG) RNA binding inhibition; TR-FRET MBNL1-His/biotin-(CUG)12 binding, 665/545 ratio; Potency, µM (highest dose often 57.5 µM), for inactives: at the top dose activity change, negative = inhibition, usual class: inhibitors; actives 0.036% (n = 280,000); AID 2675; active = well fitted inhibition curve with a large enough effect in the signal ratio, with a control signal flat, not every such curve was filed as active; inconclusive = small, poorly fitted or top-dose-only effect, or effect the other way, or a change in a side signal; inactive = no such curve, though single readings can be large or run the other way; the % refers to the signal ratio
#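 Ratiometric TR-FRET (665 over 545 nm, excitation 340 nm) tracks disruption of MBNL1-His/biotin-(CUG)12 complex after 60 min at room temperature, with compounds at 92 nM to 58 uM final.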
# The depositor's hits bear a star; u = inconclusive; x = not tested or not shown; [ ] = dose if it differs, or a comment. Unless noted, calls follow the shape of the dose curve; as a rule, active = well fitted curve in the direction sought with a large enough effect; inconclusive = small, poorly fitted or top-dose-only effect, or another doubt; inactive = no such curve, though single readings can be large; an effect the other way counts as inactive or inconclusive. Unless noted, % is scaled to controls: 0 for no effect and ±100 for the full control effect; potency is read from the fitted curve at half-maximal effect.
SMILES,Tb PFK inh,BCR signal inh,B2AR arrestin,MBNL1 CUG block
Cn1c(SCc2ccccc2Cl)nc2c1c(=O)[nH]c(=O)n2C,0.2%,-0.5%,-0.5%,-5.0%
COc1ccc([C@]23Cc4cc(C#N)ccc4C(O2)c2c(c4ccc(OC)cc4oc2=O)O3)cc1,-0.2%[11.5 µM],3.5%[9.22 µM],-1.1%[9.22 µM],-5.7%[11.5 µM]
O=C(Oc1c(CN2CCOCC2)cc(Cl)c2cccnc12)c1ccccc1F,-0.1%,3.55µM*,5.62µM*,x
Cc1nc(NC(=O)c2cnccn2)ccc1Br,-1.5%,1µM*,-0.5%,4.3%
COc1cc(/C=N/NC(=O)NC2CCCCC2)ccc1O,1.2%,12.6µM*,-0.4%,-5.9%
CCOc1ccc2nc(NS(=O)(=O)Cc3ccccc3)sc2c1,-2.8%,7.31µM*,-0.6%,-12.0%
NC(Cc1cc(O)c(O)cc1O)C(=O)O (stereo not given),0.849µM*,-8.0%,0.0%,x
Fc1ccccc1-c1ccc(/C=N/Nc2nc3ccccc3[nH]2)o1,0.0%,23.1µM*,0.2%,x
Oc1cc2c(cc1O)[C@H]1c3ccccc3CN[C@@H]1CC2,2.39µM*,u,11.6%,-8.1%
CCN(C(=O)Cn1c(Cl)nc2c1c(=O)n(C)c(=O)n2C)C1CCCCC1,23.2%,-0.2%,u,x
NC(N)=Nc1ccc2[nH]c3c(c2c1)C[C@@]1(O)[C@H]2Cc4ccc(O)c5c4[C@@]1(CCN2CC1CC1)[C@H]3O5,u,23.1µM*,0.3%,x
COc1cc(/C=C/c2ccc(O)cc2)cc(OC)c1,1.7%,12.6µM*,-0.2%,5.6%
C=Cc1ccc(CN2C(=O)N(c3cccc(Cl)c3)S(=O)(=O)c3ccccc32)cc1,x,12.7%,x,x
COc1cc(OC)cc(C(=O)Oc2c(CN3CCOCC3)cc(Cl)c3cccnc23)c1,2.0%,u,3.98µM*,x
Cc1cc(C)n(CCc2nc3c4ccccc4nc(SCc4ccc(Cl)cc4)n3n2)n1,x,19.2%,x,x
CCc1nc2ccc(C(=O)NCCc3ccc(SC)cc3)cc2nc1CC,x,5.5%,x,x
COc1ccc(C(CC(=O)Nc2ccc(OC)c(OC)c2)N2Cc3ccccc3C2=O)cc1 (stereo not given),x,18.9%,x,x
COc1cc2c(cc1OC)C(c1ccccc1O)NCC2 (stereo not given),0.6%,-2.5%,0.1%,-2.3%
COC/C=C/C1=CC2=CC(=O)C(C)(OC(=O)c3cnc4ccccc4n3)C(=O)C2=CN1c1ccc(CO)cc1 (stereo not given),4.78µM*,11.4%,0.5%,13.3%
Cc1cccn2c(=O)c3cc(C(=O)NCCc4ccccc4)c(=N)n(Cc4ccco4)c3nc12,-0.3%,18.5%,0.1%,u
CCCC(=O)Nc1ccc(C(=O)COC(=O)c2cc(C)oc2C)cc1,7.4%,u,2.5%,x
Cc1c(-c2ccc(OCc3ccccc3)cc2)nc2ccccc2c1C(=O)O,-0.6%,6.6%,-1.1%,11.8%
COc1cc2c(cc1OC)-c1cc(NC3CCCC3)nc(=O)n1CC2,-1.8%,15.8µM*,0.2%,1.3%
Cc1ccc(-n2nc3c(=O)n(CC(=O)NC(C)CCc4ccccc4)nc(C)c3c2C)cc1 (stereo not given),-0.2%,3.5%,0.2%,2.6%
COc1ccc(CCC(N)=O)cc1OC,-5.7%,5.6%,-0.4%,-0.1%
SMILES,Tb PFK inh,BCR signal inh,B2AR arrestin,MBNL1 CUG block
Cc1[nH]c2ccccc2c1C(=O)CN1C(=O)C(=O)N(CCC2=CCCCC2)C1=O,7.7%,5.7%,0.5%,x
CC(C)(C)NC(=S)NNC(=O)c1cccc(Br)c1,-4.3%,u,6.31µM*,0.6%
COc1ccc(OC)c(-c2csc(NC(=O)COC(=O)c3ccc(NC(=O)CC#N)cc3)n2)c1,21.3µM*,4.9%,-0.1%,x
CCOC(=O)C1CCCN(c2ncnc3c2nnn3C)C1 (stereo not given),x,-6.4%,x,x
O=C1OC(N2C(=O)CC[C@H]2C(=O)Nc2ccc3c(c2)OCO3)c2ccccc21 (stereo not given in full),-1.7%,9.2%,0.3%,-0.7%
CC(C)(C)NNC(=S)Nc1cccc(C(F)(F)F)c1,-3.9%,7.94µM*,u,-0.3%
COc1cc2c(cc1OC)C(CC#N)=NC(C)(C)C2,-0.3%,16.4µM*,-0.9%,0.8%
COc1ccc(-c2nn(C)c(=O)c3ccccc23)cc1CNS(C)(=O)=O,2.8%,18.4µM*,0.1%,8.8%
O=C(O)c1cc[c]([Hg][Cl])cc1,4.26µM*,u,0.0%,x
COC(=O)[C@@]1(Cc2ccccc2)[C@H]2C(=O)N(C)C(=O)[C@H]2[C@H]2CN=C(SCc3ccccc3)N21,-4.9%,-7.4%,-0.6%,x
C=CCn1c(C2CC2)n[nH]c1=S,3.0%,-2.7%,-0.9%,-1.2%
CCOc1ccc2nc(N3C(=O)CNC3=S)sc2c1,-6.6%,u,3.98µM*,0.4%
Cc1cc(-c2ccccc2)n(-c2cc(N/N=C/c3ccccc3O)ncn2)n1,u,14.6µM*,-0.9%,x
Cc1ccc2nsnc2c1NS(=O)(=O)c1c(C)ccc2nsnc12,4.9%,-0.4%,-0.8%,u
Cc1cc2nc(N3C(=O)CNC3=S)sc2cc1C,-0.3%,u,0.0%,39.2%
COc1cccc(OCc2cc(C(=O)N(C)CCOc3ccc(C)cc3)no2)c1,1.5%,6.3%,0.3%,-6.1%
CCCCCC1CCC(c2n[nH]c(=S)n2C)CC1 (stereo not given),-7.7%,u,3.98µM*,-2.1%
CC1=NN(c2ccccc2)C(=O)/C1=C/C=C/c1ccccc1,-5.2%,u,u,7.4%
Nc1nnc(CCOc2ccccc2Cl)s1,-11.2%,-17.3%,-0.1%,-16.5%
NC(=O)c1ccnc2c(O)cccc12,-9.0%,u,-0.9%,x
COc1ccccc1N1CCN(c2ccnc3cc(Cl)ccc23)CC1,-1.4%,20µM*,-0.7%,0.8%
S=c1nc2ccccc2c2nc(-c3ccccc3)[nH]n12,0.2%,u,3.98µM*,-1.6%
COc1ccc(-c2nn(C)c(=O)c3ccccc23)cc1NS(C)(=O)=O,4.2%,u,-0.2%,-4.3%
OCc1ccnc2c(O)cccc12,2.0%,6.31µM*,u,u
CC(=O)NC(c1ccco1)c1cc(Cl)c2ccc(N3CCCCC3)nc2c1O (stereo not given),2.4%,-4.7%,-1.2%,x
COc1cc(OC)c(OC)cc1/C=C1\Oc2cc(OCC(=O)N3Cc4ccccc4C[C@H]3C(=O)O)ccc2C1=O,12µM*,u,-0.1%,u
O=C(Cn1nc(C(=O)O)c2ccccc2c1=O)Nc1cc(S(=O)(=O)N2CCOCC2)ccc1Cl,2.7%,0.2%,-0.2%,x
Cc1c(Cl)cccc1NC(=S)N=Nc1c(O)n(CN2CCOCC2)c2ccccc12,7.1%,7.31µM*,-0.4%,19.8%
CCN(CC)c1ccc(Nc2cc3n(c(=O)n2)CCc2cc(OC)c(OC)cc2-3)cc1,0.0%,11.2µM*,0.0%,u
CC1C/C(=N\NC(N)=S)c2cc(Cl)ccc2S1 (stereo not given),1.0%,u,6.31µM*,-0.8%
